Where “and” joins values, the source holds several entries; their conditions need not be identical. Identical values can stand only once. The full ranking holds about 2,900 compounds; the median of “NF-kB SEAP reporter activity, fold change vs agonist alone” is about 0.99, and the highest 2% start at about 2.6. The sample as a whole holds a higher share of the highest values than the screen did.
Key:
RAW-Dual [1] = assay: NF-kB SEAP reporter activity, fold change vs agonist alone; cytotoxicity flag (confluency mask): not cytotoxic; higher = enhanced NF-kB activity
Method in brief: (§1)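 Cytotoxic wells were those whose IncuCyte confluency was below 70% of agonist controls in both mask sets. The cells were RAW-Dual macrophages at 50,000 cells/well in DMEM on 384-well plates, dosed with 50 nL of library stock by pin tool, stimulated with a PRR agonist 1 h later, and kept at 37 °C, 5% CO2 for 20 hours. IRF and NF-κB reporter activity, as fold change over agonist-alone wells, came from supernatant read by QuantiLuc luminescence and QuantiBlue absorbance, respectively.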

RAW-Dual [2] = assay: NF-kB SEAP reporter activity, fold change vs agonist alone; higher = enhanced NF-kB activity; details: cytotoxicity flag (confluency mask): not cytotoxic
Method in brief: as §1

RAW-Dual [3] = assay: NF-kB SEAP reporter activity, fold change vs agonist alone; cytotoxicity flag (confluency mask): cytotoxic (confluency <70% of control); higher = enhanced NF-kB activity
Method in brief: as §1

[4] = agonist: ODN 1826 (TLR9) 0.5 ug/mL
[5] = agonist: Pam2CSK4 (TLR2/6) 0.1 ug/mL
[6] = agonist: Pam3CSK4 (TLR2/1) 0.1 ug/mL
[7] = library stock concentration (final ~1000-fold dilution): 10 mM, agonist: Imiquimod (TLR7) […]
[8] = library stock concentration (final ~1000-fold dilution): 10 mM, agonist: MPLA (TLR4) […]

O=c1oc2cc(O)ccc2c2ccc(O)cc12 (library stock concentration (final ~1000-fold dilution): 10 mM)
NF-kB SEAP reporter activity (RAW-Dual [1]; agonist: LPS (TLR4) 0.1 ug/mL): 1.08
NF-kB SEAP reporter activity (RAW-Dual [1]; [4]): 0.575
NF-kB SEAP reporter activity (RAW-Dual [1]; [5]): 0.257
NF-kB SEAP reporter activity (RAW-Dual [1]; [6]): 0.455

O=c1oc2cc(O)ccc2c2ccc(O)cc12
NF-kB SEAP reporter activity (RAW-Dual [2]; [7]): 1.26
NF-kB SEAP reporter activity (RAW-Dual [2]; [8]): 1.58

CNC(=O)c1ccc(-c2cnc3cnc(-c4ccccc4)cn23)cc1
NF-kB SEAP reporter activity (RAW-Dual [2]; [7]): 1.1
NF-kB SEAP reporter activity (RAW-Dual [2]; [8]): 1.37

CNC(=O)c1ccc(-c2cnc3cnc(-c4ccccc4)cn23)cc1 (library stock concentration (final ~1000-fold dilution): 10 mM)
NF-kB SEAP reporter activity (RAW-Dual [1]; agonist: LPS (TLR4) 0.1 ug/mL): 1.54
NF-kB SEAP reporter activity (RAW-Dual [1]; [4]): 0.763
NF-kB SEAP reporter activity (RAW-Dual [1]; [5]): 1.22
NF-kB SEAP reporter activity (RAW-Dual [1]; [6]): 2.3

CC12CCC3c4ccc(O)cc4CC(CCCCCCCCCS(=O)CCCC(F)(F)C(F)(F)F)C3C1CCC2O (stereo not given) (library stock concentration (final ~1000-fold dilution): 10 mM)
NF-kB SEAP reporter activity (RAW-Dual [1]; agonist: LPS (TLR4) 0.1 ug/mL): 0.714
NF-kB SEAP reporter activity (RAW-Dual [1]; [4]): 0.721
NF-kB SEAP reporter activity (RAW-Dual [1]; [5]): 0.634
NF-kB SEAP reporter activity (RAW-Dual [1]; [6]): 0.864

CC12CCC3c4ccc(O)cc4CC(CCCCCCCCCS(=O)CCCC(F)(F)C(F)(F)F)C3C1CCC2O (stereo not given)
NF-kB SEAP reporter activity (RAW-Dual [2]; [7]): 0.89
NF-kB SEAP reporter activity (RAW-Dual [2]; [8]): 0.904

CC#CC(=O)N1CCCC1c1nc(-c2ccc(C(=O)Nc3ccccn3)cc2)c2c(N)nccn12 (stereo not given) (library stock concentration (final ~1000-fold dilution): 10 mM)
NF-kB SEAP reporter activity (RAW-Dual [1]; agonist: LPS (TLR4) 0.1 ug/mL): 1.09
NF-kB SEAP reporter activity (RAW-Dual [1]; [4]): 0.844
NF-kB SEAP reporter activity (RAW-Dual [1]; [5]): 0.581
NF-kB SEAP reporter activity (RAW-Dual [1]; [6]): 0.793

CC#CC(=O)N1CCCC1c1nc(-c2ccc(C(=O)Nc3ccccn3)cc2)c2c(N)nccn12 (stereo not given)
NF-kB SEAP reporter activity (RAW-Dual [2]; [7]): 0.862
NF-kB SEAP reporter activity (RAW-Dual [2]; [8]): 0.81

COC1OC(COS(=O)(=O)O)C(OC2OC(C(=O)O)C(OC3OC(COS(=O)(=O)O)C(OC4OC(C(=O)O)C(OC5OC(COS(=O)(=O)O)C(O)C(O)C5NS(=O)(=O)O)C(O)C4O)C(OS(=O)(=O)O)C3NS(=O)(=O)O)C(O)C2OS(=O)(=O)O)C(O)C1NS(=O)(=O)O (stereo not given) (library stock concentration (final ~1000-fold dilution): 10 mM water)
NF-kB SEAP reporter activity (RAW-Dual [1]; agonist: LPS (TLR4) 0.1 ug/mL): 1.06
NF-kB SEAP reporter activity (RAW-Dual [1]; [4]): 1.3
NF-kB SEAP reporter activity (RAW-Dual [1]; [5]): 1.25
NF-kB SEAP reporter activity (RAW-Dual [1]; [6]): 1.04

COC1OC(COS(=O)(=O)O)C(OC2OC(C(=O)O)C(OC3OC(COS(=O)(=O)O)C(OC4OC(C(=O)O)C(OC5OC(COS(=O)(=O)O)C(O)C(O)C5NS(=O)(=O)O)C(O)C4O)C(OS(=O)(=O)O)C3NS(=O)(=O)O)C(O)C2OS(=O)(=O)O)C(O)C1NS(=O)(=O)O (stereo not given)
NF-kB SEAP reporter activity (RAW-Dual [2]; library stock concentration (final ~1000-fold dilution): 10 mM water, agonist: Imiquimod (TLR7) […]): 1.04
NF-kB SEAP reporter activity (RAW-Dual [2]; library stock concentration (final ~1000-fold dilution): 10 mM water, agonist: MPLA (TLR4) […]): 1.06

CC(C)C(C(=O)Nc1ccc(C(=O)NO)cc1)c1ccccc1 (stereo not given) (library stock concentration (final ~1000-fold dilution): 10 mM)
NF-kB SEAP reporter activity (RAW-Dual [1]; agonist: LPS (TLR4) 0.1 ug/mL): 4.76
NF-kB SEAP reporter activity (RAW-Dual [1]; [4]): 0.93
NF-kB SEAP reporter activity (RAW-Dual [1]; [5]): 1.12
NF-kB SEAP reporter activity (RAW-Dual [1]; [6]): 1.15

CC(C)C(C(=O)Nc1ccc(C(=O)NO)cc1)c1ccccc1 (stereo not given)
NF-kB SEAP reporter activity (RAW-Dual [2]; [7]): 0.965
NF-kB SEAP reporter activity (RAW-Dual [2]; [8]): 0.937

Cc1nc(-c2nc(-c3ccc(OC(F)(F)F)cc3)no2)nn1Cc1cccc(N2CCC(S(C)(=O)=O)CC2)c1
NF-kB SEAP reporter activity (RAW-Dual [2]; [7]): 0.853
NF-kB SEAP reporter activity (RAW-Dual [2]; [8]): 1.28

CC1=NN(c2ccc(C)c(C)c2)C(=O)/C1=N\Nc1cccc(-c2cccc(C(=O)O)c2)c1O.NCCO.NCCO
NF-kB SEAP reporter activity (RAW-Dual [2]; [7]): 1.57
NF-kB SEAP reporter activity (RAW-Dual [2]; [8]): 1.64

CC1=NN(c2ccc(C)c(C)c2)C(=O)/C1=N\Nc1cccc(-c2cccc(C(=O)O)c2)c1O.NCCO.NCCO (library stock concentration (final ~1000-fold dilution): 10 mM)
NF-kB SEAP reporter activity (RAW-Dual [1]; agonist: LPS (TLR4) 0.1 ug/mL): 2.92
NF-kB SEAP reporter activity (RAW-Dual [1]; [4]): 1.31
NF-kB SEAP reporter activity (RAW-Dual [1]; [5]): 1.58
NF-kB SEAP reporter activity (RAW-Dual [1]; [6]): 1.34

COCCCOc1cc(CC(CC(N)C(O)CC(C(=O)NCC(C)(C)C(N)=O)C(C)C)C(C)C)ccc1OC (stereo not given) (library stock concentration (final ~1000-fold dilution): 10 mM)
NF-kB SEAP reporter activity (RAW-Dual [1]; agonist: LPS (TLR4) 0.1 ug/mL): 1.36 and 1.31
NF-kB SEAP reporter activity (RAW-Dual [1]; [4]): 1.57 and 0.983
NF-kB SEAP reporter activity (RAW-Dual [1]; [5]): 1.09 and 0.934
NF-kB SEAP reporter activity (RAW-Dual [1]; [6]): 1.04 and 1.06

CC(C(=O)O)c1cccc(C(=O)c2ccccc2)c1 (stereo not given) (library stock concentration (final ~1000-fold dilution): 10 mM)
NF-kB SEAP reporter activity (RAW-Dual [1]; agonist: LPS (TLR4) 0.1 ug/mL): 1.02
NF-kB SEAP reporter activity (RAW-Dual [1]; [4]): 1.01
NF-kB SEAP reporter activity (RAW-Dual [1]; [5]): 1.11
NF-kB SEAP reporter activity (RAW-Dual [1]; [6]): 1.19

O.O=c1c(O)c(-c2ccc(O)cc2O)oc2cc(O)cc(O)c12
NF-kB SEAP reporter activity (RAW-Dual [2]; [7]): 0.957
NF-kB SEAP reporter activity (RAW-Dual [2]; [8]): 1.05

CC(C(=O)O)c1cccc(C(=O)c2ccccc2)c1 (stereo not given)
NF-kB SEAP reporter activity (RAW-Dual [2]; [7]): 0.866
NF-kB SEAP reporter activity (RAW-Dual [2]; [8]): 1.05

O.O=c1c(O)c(-c2ccc(O)cc2O)oc2cc(O)cc(O)c12 (library stock concentration (final ~1000-fold dilution): 10 mM)
NF-kB SEAP reporter activity (RAW-Dual [1]; agonist: LPS (TLR4) 0.1 ug/mL): 1.52
NF-kB SEAP reporter activity (RAW-Dual [1]; [4]): 1.13
NF-kB SEAP reporter activity (RAW-Dual [1]; [5]): 1.15
NF-kB SEAP reporter activity (RAW-Dual [1]; [6]): 1.18

Cc1nc(-c2nc(-c3ccc(OC(F)(F)F)cc3)no2)nn1Cc1cccc(N2CCC(S(C)(=O)=O)CC2)c1 (library stock concentration (final ~1000-fold dilution): 10 mM)
NF-kB SEAP reporter activity (RAW-Dual [1]; agonist: LPS (TLR4) 0.1 ug/mL): 2
NF-kB SEAP reporter activity (RAW-Dual [1]; [4]): 0.837
NF-kB SEAP reporter activity (RAW-Dual [1]; [5]): 0.462
NF-kB SEAP reporter activity (RAW-Dual [1]; [6]): 0.849

Cc1ncc(Cl)cc1NCc1ccc(C(=O)NC(CC2CCCC2)C(=O)NC2CC2)s1 (stereo not given)
NF-kB SEAP reporter activity (RAW-Dual [2]; [7]): 0.865
NF-kB SEAP reporter activity (RAW-Dual [2]; [8]): 0.987

Cc1ncc(Cl)cc1NCc1ccc(C(=O)NC(CC2CCCC2)C(=O)NC2CC2)s1 (stereo not given) (library stock concentration (final ~1000-fold dilution): 10 mM)
NF-kB SEAP reporter activity (RAW-Dual [1]; agonist: LPS (TLR4) 0.1 ug/mL): 0.894
NF-kB SEAP reporter activity (RAW-Dual [1]; [4]): 0.742
NF-kB SEAP reporter activity (RAW-Dual [1]; [5]): 0.85
NF-kB SEAP reporter activity (RAW-Dual [1]; [6]): 0.698

Cc1cc(C)c(CN2CCc3c(Cl)cc(-c4c(C)noc4C)c(Cl)c3C2=O)c(=O)[nH]1
NF-kB SEAP reporter activity (RAW-Dual [2]; [7]): 1.24
NF-kB SEAP reporter activity (RAW-Dual [2]; [8]): 1.64

Cc1cc(C)c(CN2CCc3c(Cl)cc(-c4c(C)noc4C)c(Cl)c3C2=O)c(=O)[nH]1 (library stock concentration (final ~1000-fold dilution): 10 mM)
NF-kB SEAP reporter activity (RAW-Dual [1]; agonist: LPS (TLR4) 0.1 ug/mL): 2.16
NF-kB SEAP reporter activity (RAW-Dual [1]; [4]): 1.51
NF-kB SEAP reporter activity (RAW-Dual [1]; [5]): 0.917
NF-kB SEAP reporter activity (RAW-Dual [1]; [6]): 0.98

C=C(C)C1CCC2(C(=O)O)CCC3(C)C(CCC4C5(C)CCC(OC(=O)CC(C)(C)C(=O)O)C(C)(C)C5CCC43C)C12 (stereo not given) (library stock concentration (final ~1000-fold dilution): 10 mM)
NF-kB SEAP reporter activity (RAW-Dual [3]; agonist: LPS (TLR4) 0.1 ug/mL): 1.79
NF-kB SEAP reporter activity (RAW-Dual [3]; [4]): 0.735
NF-kB SEAP reporter activity (RAW-Dual [3]; [5]): 0.295
NF-kB SEAP reporter activity (RAW-Dual [3]; [6]): 0.532

Reference: the supplement of paper PMC10037445
